# Where “and” joins values, the source holds several entries; their conditions need not be identical. Identical values can stand only once. Results filed as inconclusive are left out. A call without a number means that no potency is given here. The source holds several records for some structures; these can differ, active in one and inactive in another. Calls of active or inactive are those of the source. Calls follow the shape of the dose curve; as a rule, active = well fitted curve in the direction sought with a large enough effect; inconclusive = small, poorly fitted or top-dose-only effect, or another doubt; inactive = no such curve, though single readings can be large; an effect the other way counts as inactive or inconclusive.
# What was measured:
# [1] = molecular target: Glutathione peroxidase 1 (Homo sapiens) (UniProt P07203); assay: Primary qHTS Assay for Inhibitors of Recombinant Selenoprotein Glutathione Peroxidase 1 (GPX1) (AID 1845191); also: nearly all actives have a fitted effect of over 65% in size
# Outline: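 Recombinant GPX1 (10 nM final) was preincubated with compound for 30 min at room temperature, then reacted with 1 mM GSH, 0.5 mM CHP, 0.5 mM NADPH and 100 nM glutathione reductase; NADPH fluorescence (340/450 nm) was read at 0 and 15 min.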
# [2] = molecular target: Metallo-beta-lactamase type 2 (Klebsiella pneumoniae) (UniProt C7C422); assay: qHTS to identify inhibitors of the New Delhi Metallo-beta-lactamase (NDM): assay validation screen against the NCATS LOPAC Collection (AID 1794843);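 also: nitrocefin turnover by NDM-1 measured as 485 nm absorbance at plateau; series mostly up to about 38 µM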
# Outline: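 NDM-1 at 2 nM final in 50 mM HEPES pH 7.0, 1 uM ZnSO4, 0.01% Tween20, preincubated with LOPAC compounds pinned in DMSO; 50 uM nitrocefin (stock) added. Hydrolysis read as absorbance at 485 nm in the plateau phase.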
# [3] = molecular target: Phospholipid hydroperoxide glutathione peroxidase GPX4 (Homo sapiens) (UniProt P36969); assay: Primary qHTS Assay for Inhibitors of Recombinant Selenoprotein Glutathione Peroxidase 4 (GPX4) (AID 1845192); also: nearly all actives have a fitted effect of over 65% in size; also: potency is read from the fitted curve at half-maximal effect; as to activity change, negative = inhibition: series mostly up to about 50 µM
# Outline: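 GR-coupled readout: 100 nM GR, 1 mM GSH, 0.5 mM NADPH; NADPH fluorescence (ex 340/em 450 nm) read at t=0 and after 15 min RT. GPX4 200 nM, preincubated 30 min with compound; substrate 0.5 mM CHP.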
# [4] = molecular target: Luciferin 4-monooxygenase (Photinus pyralis) (UniProt P08659); assay: Primary firefly luciferase (FLuc) qHTS assay for identification of artifact compounds. (AID 1845220); also: nearly all actives have a fitted effect of over 60% in size; as to activity change, negative = inhibition: series mostly up to about 54 µM
# Outline: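 qHTS, 15 min compound preincubation with substrate (10 uM luciferin, 10 uM ATP) at RT, then 10 nM FLuc; 5 min; luminescence; % inhibition vs no-enzyme/DMSO controls, 4-parameter Hill fit.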
# [5] = Primary fluorescence-based thiol-reactive (MSTI) qHTS assay for identification of artifact compounds. (AID 1845221); also: nearly all actives have a fitted effect of over 65% in size; also: potency is read from the fitted curve at half-maximal effect;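 as to activity change, negative = thiol reactive: series mostly up to about 54 µM; thiol-reactive compounds lower the probe fluorescence signal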
# Outline: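 One-hour, room-temperature, dark incubation of compound with 4 uM MSTI in PBS (pH 7.4, 2% DMSO) precedes a fluorescence read at 525 nm excitation, 598 nm emission; Hill-equation fitting yields concentration-response values.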
# [6] = system: Nanoluciferase (engineered Oplophorus gracilirostris luciferase); assay: Primary Nanoluciferase (NLuc) qHTS assay for identification of artifact compounds. (AID 1845222); also: series mostly up to about 54 µM
# Outline: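 Luminescence read-out of secreted NLuc in S16 cell conditioned medium (1:55); compounds tested with 15 min RT preincubation, then Nano-Glo substrate 1:100, 5 min. % inhibition vs no-enzyme and DMSO controls, 4-parameter Hill fit.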
# Chain of Phospholipid hydroperoxide glutathione peroxidase GPX4 (Homo sapiens) (P36969 whole entry, looked up): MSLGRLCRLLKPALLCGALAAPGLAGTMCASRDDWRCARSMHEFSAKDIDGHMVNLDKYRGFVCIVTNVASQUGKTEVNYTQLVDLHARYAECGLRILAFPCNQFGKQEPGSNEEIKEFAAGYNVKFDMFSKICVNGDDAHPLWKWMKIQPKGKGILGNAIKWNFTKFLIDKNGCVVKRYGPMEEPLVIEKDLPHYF
# Chain of Glutathione peroxidase 1 (Homo sapiens) (P07203 whole entry, looked up): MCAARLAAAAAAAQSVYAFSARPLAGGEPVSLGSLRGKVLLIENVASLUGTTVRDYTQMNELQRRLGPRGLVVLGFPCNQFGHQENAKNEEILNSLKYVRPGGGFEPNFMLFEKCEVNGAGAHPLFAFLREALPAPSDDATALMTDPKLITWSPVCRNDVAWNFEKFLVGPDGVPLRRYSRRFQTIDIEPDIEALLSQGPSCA
# Chain of Metallo-beta-lactamase type 2 (Klebsiella pneumoniae) (C7C422 whole entry, looked up): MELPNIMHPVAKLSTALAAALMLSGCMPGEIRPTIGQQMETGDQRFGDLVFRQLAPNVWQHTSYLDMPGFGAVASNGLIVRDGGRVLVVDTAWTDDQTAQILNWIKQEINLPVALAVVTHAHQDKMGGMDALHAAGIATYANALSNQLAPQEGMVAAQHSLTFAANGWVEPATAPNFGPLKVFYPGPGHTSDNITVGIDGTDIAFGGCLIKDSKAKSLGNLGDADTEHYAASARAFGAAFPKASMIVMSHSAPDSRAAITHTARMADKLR
structure (smiles),measurement,setting,value
COCC(=O)Nc1cc(Sc2ccccc2)ccc1N=C(NC(=O)OC)NC(=O)OC,Potency,[1],inactive
CN1Cc2c(N)cccc2C(c2ccccc2)C1 (centres undefined),outcome,[2],inactive
same,Potency,[1],inactive
same,Potency,[3],inactive
CCCCC(CC)COC(=O)CC(C(=O)OCC(CC)CCCC)S(=O)(=O)O (centres undefined),Potency,[1],inactive
CC1(C)C(C=C(Cl)Cl)C1C(=O)OCc1cccc(Oc2ccccc2)c1 (centres undefined),Potency,[1],inactive
same,Potency,[3],inactive
CC[C@@H](C(=O)[C@@H](C)[C@@H](O)[C@H](C)CCc1ccc(C)c(O)c1C(=O)O)[C@H]1O[C@](CC)([C@H]2CC[C@](O)(CC)[C@H](C)O2)C[C@@H]1C,Potency,[1],inactive
same,Potency,[3],4.47 µM (active)
NCCOCCOCCNC(=O)Cc1ccc(Nc2nc(NCc3ccc(F)cc3)nc(NCC3CCCCC3)n2)cc1,Potency,[1],inactive
same,Potency,[3],inactive
same,Potency,[4],inactive
C[C@@H]1[C@H](O)[C@@H](C)/C=C/C=C\C=C\C=C\C=C\C=C\C=C\[C@H](O[C@@H]2O[C@H](C)[C@@H](O)[C@H](N)[C@@H]2O)C[C@@H]2O[C@](O)(C[C@@H](O)C[C@@H](O)[C@H](O)CC[C@@H](O)C[C@@H](O)CC(=O)O[C@H]1C)C[C@H](O)[C@H]2C(=O)O (stereo in doubt),Potency,[1],inactive
same,Potency,[3],inactive
Nc1ncnc2c1ncn2[C@@H]1O[C@H](COP(=O)(O)OP(=O)(O)OP(=O)(O)O)[C@@H](O)[C@H]1O,outcome,[1],inactive [at 0.4 µM]
same,"activity change, negative = inhibition",[3],0.0913% [at 0.409 µM] (inactive)
OC[C@H]1O[C@@H](Oc2ccc(O)c3cccc(O)c23)[C@H](O)[C@@H](O)[C@@H]1O,Potency,[1],inactive
same,Potency,[3],inactive
same,Potency,[4],inactive
same,Potency,[5],0.927 µM (active)
C=C1CC[C@@H]2[C@](C)(CO)[C@H](O)CC[C@@]2(C)[C@@H]1C/C=C1/C(=O)OC[C@H]1O,Potency,[1],inactive
same,Potency,[3],inactive
C=CCc1ccc(O[C@@H]2O[C@H](CO[C@@H]3O[C@H](CO)[C@@H](O)[C@H](O)[C@H]3O)[C@@H](O)[C@H](O)[C@H]2O)c(O)c1,Potency,[1],inactive
same,Potency,[3],inactive
same,Potency,[4],inactive
same,Potency,[5],inactive
same,Potency,[6],inactive
OCc1ccccc1O[C@@H]1O[C@H](CO)[C@@H](O)[C@H](O)[C@H]1O,Potency,[1],inactive
same,Potency,[3],inactive
same,Potency,[4],inactive
same,Potency,[5],23.8 µM (active)
same,Potency,[6],inactive
Clc1cc(Cl)c(OCC#CI)cc1Cl,Potency,[1],inactive
same,Potency,[3],inactive
CC1=CC[C@]2(C(=O)O[C@@H]3O[C@H](CO[C@@H]4O[C@H](CO)[C@@H](O[C@@H]5O[C@@H](C)[C@H](O)[C@@H](O)[C@H]5O)[C@H](O)[C@H]4O)[C@@H](O)[C@H](O)[C@H]3O)CC[C@]3(C)C(CCC4[C@@]5(C)C[C@@H](O)[C@H](O)[C@@](C)(CO)C5CC[C@]43C)C2C1C (some centres undefined),Potency,[1],inactive
same,Potency,[3],inactive
same,"activity change, negative = inhibition",[4],0.527% [at 11.6 µM] (inactive)
same,"activity change, negative = thiol reactive",[5],137% [at 11.5 µM] (inactive)
same,"activity, negative = inhibition",[6],3.97% [at 11.6 µM] (inactive)
Cc1c(-c2ccnn2C)cc(C(=O)NCc2ccc(S(C)(=O)=O)cn2)c(=O)n1-c1cccc(C(F)(F)F)c1,Potency,[1],inactive
same,Potency,[3],inactive and 12.8 µM (active)
same,Potency,[4],inactive
same,Potency,[5],inactive
same,Potency,[6],inactive
